# Hits are enriched below; roughly 19% of the tested compounds scored in any of these assays.
# DT40 TDP1 no CPT = qHTS for Inhibitors of human tyrosyl-DNA phosphodiesterase 1 (TDP1): qHTS in cells in absence of CPT; DT40 Tdp1-/- hTDP1 cells, no CPT, ATP luminescence, 48 h; Potency, µM (highest dose often 46.2 µM), for the others: at the top dose activity change, negative = growth inhibition, most hits filed as inhibitors; 15% of 420,000 active; note: nearly all actives have a fitted effect of over 55% in size
#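 Stably hTDP1-transfected Tdp1-null chicken DT40 cells were treated with library compounds minus camptothecin and grown for at least 48 hr at 37 °C, after which cellular ATP was quantified by luminescence.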
# KB-3-1 tox = qHTS assay for MDR1-selective chemotherapeutics: Primary screen using the parental adenocarcinoma cell KB-3-1; Potency, µM (top dose mostly 46.1 µM), actives largely listed as cytotoxic; 1.4% of 400,000 active; KB-3-1 viability, CellTiter-Glo ATP luminescence, 72 h; note: nearly all actives have a fitted effect of over 60% in size
#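 Multi-concentration cytotoxicity screen in KB-3-1 cells grown in DMEM lacking phenol red with 10% FBS. After 72 h at 37 °C with compound, ATP-dependent luminescence was recorded.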
# HT1080-NT tox = qHTS for induction of synthetic lethality in tumor cells producing 2HG: qHTS for the HT-1080-NT fibrosarcoma cell line | HT-1080-NT fibrosarcoma viability, CellTiter-Glo ATP luminescence, 48 h | 1.6% of 360,000 active | Potency, µM (highest dose often 46.1 µM), inactives show top-dose activity, negative = less viability, actives largely listed as cytotoxic | AID 686970, 2013;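 note: NT is the 2HG producing partner of a matched IDH1 knockdown line; 0% = DMSO-treated cells and -100% = media-only wells without cells; nearly all actives have a fitted effect of over 55% in size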
#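 750 cells/well, RPMI + 5% FBS; 2 h settle, compound pin-transfer, 48 h at 37 degrees C. CellTiter-Glo 10 min RT, luminescence. Normalized to DMSO and media-only wells.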
# HT1080 IDH1KD tx = qHTS for induction of synthetic lethality in tumor cells producing 2HG: qHTS for the HT-1080-IDH1KD cell line; HT-1080 IDH1 knockdown viability, ATP luminescence, 48 h; Potency, µM (top dose mostly 46.1 µM), inactives show top-dose activity, negative = toxicity, most hits filed as cytotoxic; 2% of 360,000 active;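 note: 0% = DMSO wells and -100% = cell-free medium wells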
#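 Knockdown cells (IDH1KD HT-1080) received compounds 2 h after plating at 750 cells/well and were kept 48 h at 37 °C in 5% FBS RPMI. A CellTiter-Glo luminescence read gave % activity for curve fitting.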
# TDP1 cell CPT = qHTS for Inhibitors of human tyrosyl-DNA phosphodiesterase 1 (TDP1): qHTS in cells in presence of CPT | chicken DT40 Tdp1-/-;hTDP1 cells + 20 nM CPT, ATP luminescence, 48 h | Potency, µM (top dose mostly 46.2 µM), without a hit: at the highest dose activity change, negative = growth inhibition, most hits filed as inhibitors | AID 686979, 2013 | 12% of 420,000 active; note: nearly all actives have a fitted effect of over 55% in size
#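 Chicken DT40 Tdp1-/- cells stably complemented with human TDP1 were seeded at 400 cells/well in medium containing 20 nM camptothecin, exposed to pin-transferred compounds, and grown at 37 °C for at least 48 hr. Viability was read as ATP luminescence.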
# KB-V1 cytotox = qHTS assay for MDR1-selective chemotherapeutics: Primary screen using the drug-selected MDR subline cells KB-V1; Potency, µM (series often up to 46.1 µM), most hits filed as cytotoxic; KB-V1 MDR cells viability, CellTiter-Glo, 72 h; AID 1347076, 2019; 3.4% of 400,000 active; note: nearly all actives have a fitted effect of over 60% in size
#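 Cytotoxicity via CellTiter-Glo luminescence after 72 h compound exposure at 37 degrees C. Cells: drug-selected KB-V1 line, DMEM phenol-red free plus 10% FBS. Compounds tested at multiple concentrations; normalized data fitted to concentration-effect curves.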
# An asterisk follows results filed as active; i = inactive; ? = inconclusive; nt = no result shown. Calls come from the whole dose curve; as a rule, active = well fitted curve in the direction sought with a large enough effect; inconclusive = small, poorly fitted or top-dose-only effect, or another doubt; inactive = no such curve, though single readings can be large; an effect the other way counts as inactive or inconclusive. Unless noted, % is set by controls: 0 for no effect and ±100 for the full control effect; potency is the fitted concentration of half-maximal effect.
SMILES,DT40 TDP1 no CPT,KB-3-1 tox,HT1080-NT tox,HT1080 IDH1KD tx,TDP1 cell CPT,KB-V1 cytotox
Cc1oc2cc3oc(=O)c(CC(=O)NCc4ccccc4)c(C)c3cc2c1C,8.2µM*,nt,nt,nt,6.5µM*,nt
CCn1cc(CN2CCCC(C(=O)c3ccc(-c4ccccc4)cc3)C2)cn1 (centres undefined),26µM*,?,?,23µM*,?,i
CN1CCc2c(c3cnc4cc(Cl)ccc4c3n2C)C1,?,i,nt,nt,?,i
Cc1cccc(N2CCN(C(=O)Cn3nc(Cc4cccnc4)c4ccccc4c3=O)CC2)c1C,8.2µM*,nt,nt,nt,13µM*,nt
CS(=O)(=O)Nc1ccc(C(=O)NCCSCc2ccccc2)cc1,-21%,i,-16%,-3%,-5%,i
COC(=O)c1cc(-c2cccs2)nn1-c1ccccc1,-14%,i,0%,2%,4%,i
CCN(CC)c1ccc2cc(C=O)c(=O)oc2c1,18µM*,?,1%,-10%,29µM*,i
COc1ccc(C(C)(O)c2nc(-c3ccc(OC)c(OC)c3)cs2)cc1 (centres undefined),?,i,-5%,-6%,23µM*,i
CN(C)C(=O)COc1ccc(S(=O)(=O)c2ccc(OCC(=O)N(C)C)cc2)cc1,-17%,i,-14%,0%,3%,i
O=C(CC1N=C2c3ccccc3N=C(SCc3ccc(F)cc3)N2C1=O)NC1CCCCC1 (centres undefined),16µM*,i,nt,nt,?,i
CCCCn1cc(S(=O)(=O)c2ccc(OC)cc2)c(=O)c2cc(F)c(N3CCOCC3)cc21,?,i,nt,nt,?,i
CCc1nnc(NC(=O)CCC(=O)NC2CCCCCC2)s1,33%,i,-4%,-4%,3%,i
Cc1ccc(CN2C(=O)[C@H]3Cc4c([nH]c5ccccc45)C(C)(C)N3C2=O)cc1,nt,?,nt,nt,nt,i
O=C(Cc1ccccc1F)Nc1nc(-c2ccc(F)cc2)cs1,5.8µM*,i,?,?,8.2µM*,?
CCc1c(C(=O)N/N=C/c2ccc(OCc3ccc(F)cc3)c(OC)c2)nnn1-c1nonc1N,5.8µM*,?,-1%,?,23µM*,?
CCOc1ccc(-n2c(=O)c3c4c(sc3n(Cc3cccc(C)c3)c2=O)CCCC4)cc1,-27%,?,nt,nt,-3%,?
C=C1CCC[C@]2(C)C[C@H]3OC(=O)C(CN(Cc4ccc(OC)c(OC)c4)CC(C)O)[C@H]3CC12 (some centres undefined),18µM*,i,?,?,?,i
COc1ccc(N=C2S/C(=C\c3cc(C)n(C)c3C)C(=O)N2CC(C)C)cc1,18µM*,i,-5%,-9%,?,2.6µM*
CCN(CC(=O)Nc1ccc(OC)cc1)C(=O)c1ccc(N2CCCC2=O)cc1,-6%,i,2%,2%,-10%,i
Cc1[nH]nc(SCC(=O)N2CCC(C)CC2)c1[N+](=O)[O-],2%,i,18%,3%,-6%,i

# Compound activity deposited in PubChem BioAssay by National Center for Advancing Translational Sciences (NCATS).
